The source of these data is PubChem BioAssay (Tox21).

Records with an inconclusive call do not appear. Values without a mark were called inactive. Active and inactive are the calls of the source. Unless noted, the call rests on the fitted dose curve; in most records, active means well fitted curve in the direction sought with a large enough effect in the repeat runs; inconclusive means weak or mixed curves; inactive means no such curve, though single readings can be large; an effect the other way counts as inactive or inconclusive.

Assay [1] in a line: qHTS assay to identify small molecule agonists of the vitamin D receptor (VDR) signaling pathway - cell viability counter screen (AID 743224). Further: nearly all actives have a fitted effect of over 50% in size. Further: potency means the concentration at half of the fitted maximal effect. Put shortly: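 VDR-bla cell line, quantitative HTS format; 16 h compound incubation (37C, 5% CO2); ATP-based CellTiter-Glo luminescence measured in the reporter assay wells.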
(qHTS replaces the single test concentration by a dilution series.)

Assay [2] can be described thus: qHTS assay to identify small molecule antagonists of the vitamin D receptor (VDR) signaling pathway - cell viability counter screen (AID 743225). Further: nearly all actives have a fitted effect of over 50% in size. Further: potency means the concentration at half of the fitted maximal effect. In outline: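 Viability counter screen run in the same wells as the beta-lactamase reporter assay: HEK 293T VDR-UAS-bla cells, 16 h compound exposure at 37C with 3 nM (final) 1-alpha,25-dihydroxyvitamin D3. CellTiter-Glo luminescence, 30 min, room temperature.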

A short description of assay [3]: qHTS assay to identify small molecule agonists of the NFkB signaling pathway - cell viability counter screen (AID 1159515; calls by dose curve; further: nearly all actives have a fitted effect of over 55% in size). In outline:
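Viability in NFkB-bla ME-180 cells was measured by CellTiter-Glo luminescence, 30 min room temperature, in wells already treated 5 hr with compounds and read for reporter FRET.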

Assay [4] is described as follows: qHTS assay to identify small molecule agonists of the endoplasmic reticulum stress response signaling pathway - cell viability counter screen (AID 1159517; calls by dose curve; further: nearly all actives have a fitted effect of over 50% in size; further: potency means the concentration at half of the fitted maximal effect). In outline:
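Luminescence readout: CellTiter-Glo, 30 min RT, same wells as the ESRE-bla reporter read. HeLa ESRE-bla, 1,500 cells/well, o/n 37 C; cpd 5 hr 37 C/5% CO2.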

A short description of assay [5]: qHTS assay to identify small molecule antagonists of the retinoid-related orphan receptor gamma (ROR-gamma) signaling pathway - cell viability counter screen (AID 1159520). Further: nearly all actives have a fitted effect of over 50% in size. Further: potency means the concentration at half of the fitted maximal effect. In outline: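 Tet-on ROR gamma CHO cells (1,000/well) were plated 4 hr, given compounds in DMSO for 2 hr at 37 C, then induced with 1 uM final doxycycline for 16 hr. Viability was read as ATP by CellTiter-Glo luminescence after 30 min.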

Assay [6] deals with Nuclear receptor ROR-gamma (Homo sapiens) (UniProt P51449). The assay is described as follows: qHTS assay to identify small molecule antagonists of the retinoid-related orphan receptor gamma (ROR-gamma) signaling pathway (AID 1159521; further: nearly all actives have a fitted effect of over 50% in size; further: potency means the concentration at half of the fitted maximal effect). In outline: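 Luminescence readout (ONE-Glo, 30 min RT) after 16 h doxycycline induction; loss of signal scored as antagonism. CHO cells with TET-inducible RORγ and RORE-LUC reporter; compounds added 2 h before 1 uM final doxycycline.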

Assay [7] in a line: qHTS assay to identify small molecule agonists of the AP-1 signaling pathway - cell viability counter screen (AID 1159525; calls by dose curve; further: nearly all actives have a fitted effect of over 55% in size; further: potency means the concentration at half of the fitted maximal effect). Put shortly: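 ME-180 AP-1-bla, 2500 cells/well, Opti-MEM + 0.5% dialyzed FBS; overnight 37 °C; cpd 15-pt titration, 5 h 37 °C; CellTiter-Glo 30 min RT; luminescence read; normalised to TOAB and DMSO controls.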
Assay [8] in a line: qHTS assay to identify small molecule agonists of the RXR signaling pathway - cell viability counter screen (AID 1159529). Further: nearly all actives have a fitted effect of over 50% in size. Further: potency means the concentration at half of the fitted maximal effect. In outline: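 Luminescence from CellTiter-Glo (30 min, RT) measured viability in the same wells as the beta-lactamase reporter readout. Cells: GeneBLAzer RXR-alpha HEK 293T, 2% charcoal-stripped FBS. Compound exposure 16 hr, 37 C.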
A short description of assay [9]: qHTS assay to identify small molecule antagonists of the retinoid acid receptor (RAR) signaling pathway - cell viability counter screen (AID 1159551). Further: nearly all actives have a fitted effect of over 35% in size. Further: potency means the concentration at half of the fitted maximal effect. In outline:
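Following overnight attachment, C3RL4 reporter cells received DMSO-dissolved compounds and then retinol (1 uM final). Six hours later at 37 C, ATP content was measured by CellTiter-Glo luminescence.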

The nature of assay [10]: qHTS assay to identify small molecule antagonists of the retinoic acid receptor (RAR) signaling pathway (AID 1159552; further: nearly all actives have a fitted effect of over 50% in size; further: potency means the concentration at half of the fitted maximal effect). Put shortly: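 Luminescence from a RARE luciferase reporter in C3RL4 cells served as read-out. Cells received compounds together with 1 uM final retinol and incubated 6 hr at 37 C before detection reagent was added for 30 min at room temperature.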
Assay [11] can be described thus: qHTS assay to identify small molecule antagonists of the estrogen related receptor (ERR) signaling pathway - cell viability counter screen (AID 1224818). Put shortly:
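Here, ERR cells are plated at 2,000 cells per well, allowed 6 h to attach, and treated with compounds in DMSO for 17.5 h at 37 C. CellTiter-Fluor is then added and fluorescence read after 30 min.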

A short description of assay [12]: qHTS assay to identify small molecule antagonists of the estrogen related receptor signaling pathway with the pleiotropic PPARgamma coactivator (PGC) cell viability counter screen (AID 1224822). In outline: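 qHTS format, DMSO compound stocks pin-transferred onto PGC/ERR cells 6 h after plating; 17.5 h exposure at 37 C, then CellTiter-Fluor fluorescence.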

A short description of assay [13]: qHTS assay to identify small molecule agonists of the endoplasmic reticulum stress response signaling pathway (AID 1159516; active means well fitted activation curve with a large enough effect in the signal ratio in the repeat runs, not every such curve was filed as active; the % refers to the signal ratio). Put shortly:
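ER stress element reporter (bla) in HeLa. 1,500 cells/well, overnight attachment; 5 hr compound; 2 hr RT substrate; dual-emission fluorescence.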

The nature of assay [14]: qHTS assay to identify small molecule agonists of the AP-1 signaling pathway (AID 1159526; calls by dose curve; further: potency means the concentration at half of the fitted maximal effect).
Assay [15] in a line: qHTS assay to identify small molecule agonists of the retinoic acid receptor (RAR) signaling pathway (AID 1159553). Further: potency means the concentration at half of the fitted maximal effect. To be noted: C3RL4 RARE luciferase reporter, agonist, 6 h; activation: at 73.3 µM (top of the series). In outline: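 Cell line C3RL4, RARE luciferase reporter. Treatment: compounds in DMSO, 6 hr, 37 C, 5% CO2, after overnight plating. Detection: luminescence, 30 min RT after reagent.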

The target in assay [16] is Retinoic acid receptor RXR-alpha (Homo sapiens) (UniProt P19793). The assay is described as follows: qHTS assay to identify small molecule agonists of the RXR signaling pathway (AID 1159527; calls by dose curve; further: nearly all actives have a fitted effect of over 35% in size). In outline: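 Agonist mode; 9-cis retinoic acid positive control. HEK 293T UAS-bla reporter cells, 2% charcoal-stripped FBS, 16 hr compound exposure at 37 C/5% CO2. LiveBLAzer B/G FRET substrate 2 hr RT; ex 405, em 460/530 nm.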
Retinoic acid receptor RXR-alpha (Homo sapiens), sequence (P19793 whole entry, looked up): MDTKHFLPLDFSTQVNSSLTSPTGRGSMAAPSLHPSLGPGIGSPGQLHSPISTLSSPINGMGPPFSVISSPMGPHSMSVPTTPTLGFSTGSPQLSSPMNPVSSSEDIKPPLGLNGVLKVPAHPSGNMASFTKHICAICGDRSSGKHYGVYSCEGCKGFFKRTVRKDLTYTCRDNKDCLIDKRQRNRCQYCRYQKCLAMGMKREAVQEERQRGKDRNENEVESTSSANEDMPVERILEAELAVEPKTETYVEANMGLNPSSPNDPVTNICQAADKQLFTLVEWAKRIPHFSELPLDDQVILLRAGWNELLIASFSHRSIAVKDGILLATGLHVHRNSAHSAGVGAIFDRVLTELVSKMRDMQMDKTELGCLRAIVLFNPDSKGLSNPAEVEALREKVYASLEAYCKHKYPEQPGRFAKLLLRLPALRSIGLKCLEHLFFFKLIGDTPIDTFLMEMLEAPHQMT

As for `CCCCCCCCCCCCCCN(CCO)CCO`, the Potency in assay [1] is 24.5 µM (active); in [2] it was 43.6 µM (active); in assay [5], 61.1 µM (active); in assay [6] it was 30.6 µM (active); in assay [7], 54.9 µM (active); in assay [8], 21.9 µM (active). In addition, the Potency in assay [9] is 61.1 µM (active); in [10] it was 30.6 µM (active). Further, the Potency result in [3] and in assay [4] was “inactive” each time.
For `CC(C)COCC(CN(Cc1ccccc1)c1ccccc1)N1CCCC1` (centres undefined), the Potency result in [3] and in [4] was “inactive” in each case. Also, the Potency in assay [6] is 23.7 µM (active); in [8], 19 µM (active). Moreover, the call in assay [11] and in assay [12] was inactive.
In the case of `CCC(C)(C)OC`, the Potency result in assay [1], in assay [2], in [13], in assay [4], in assay [5] and in [7] was “inactive” throughout. Further, the Potency entry in assay [14], in assay [9], in assay [10] and in assay [15] was “inactive” throughout. Besides, in [8], the Potency is 48.8 µM (active).
Turning to `O=C1CCCCCCCCCCOCCCCO1`, the Potency result in assay [2], in [3], in assay [4], in [5], in [7] and in assay [16] was “inactive” each time. Moreover, the Potency entry in assay [9], in [10] and in assay [15] was “inactive” in each case.
`O=c1[nH]ncc2ccccc12`: the Potency entry in [1], in assay [2], in [13], in assay [4], in assay [5] and in assay [6] was “inactive” in each case. In addition, the Potency result in assay [7], in assay [14], in assay [8], in [9], in assay [10] and in assay [15] was “inactive” in each case.
As for `OC[C@H]1O[C@@H](n2cnc3c(=S)nc[nH]c32)[C@H](O)[C@@H]1O`, the Potency in assay [1] was 7.5 µM (active); in assay [2], 8.49 µM (active); in assay [8], 2.13 µM (active). Moreover, the Potency entry in [3], in assay [4], in [5], in assay [7], in assay [14] and in assay [10] was “inactive” throughout.
With `CN1CCCC(CC2c3ccccc3Sc3ccccc32)C1` (centres undefined), the Potency in [1] is 26.6 µM (active); in assay [2], 21.3 µM (active); in assay [14] it was 16.9 µM (active). The Potency entry in assay [4], in [7] and in assay [9] was “inactive” in each case.
Take `COc1ccccc1Oc1c(NS(=O)(=O)c2ccc(C(C)(C)C)cc2)nc(-c2ncccn2)nc1OCCO`: the Potency result in assay [2], in [3], in assay [4], in assay [5], in assay [7] and in [8] was “inactive” each time. In addition, the Potency entry in assay [9], in assay [10] and in [15] was “inactive” in each case. Besides, the Potency in [6] is 18.8 µM (active).
For `C[C@@H]1CN(CCCn2c3ccccc3c3ccccc32)C[C@H](C)N1`, the Potency is 26.6 µM (active) in assay [1], 23.9 µM (active) in assay [2], 23.9 µM (active) in assay [8] and 33.5 µM (active) in assay [10]. Also, the Potency result in assay [3], in assay [7] and in [14] was “inactive” throughout.
`NCCNCCO`: the Potency result in assay [1], in assay [13], in assay [4], in assay [5], in [7] and in assay [14] was “inactive” throughout. The Potency entry in [16], in assay [8], in assay [9], in assay [10] and in [15] was “inactive” in each case.
For `CCOC(=O)c1ccc(OCCN2C[C@H](O)[C@@H](O)[C@H](O)[C@H]2CO)cc1`, the Potency result in [1], in assay [2], in [3], in [5], in assay [6] and in assay [7] was “inactive” each time. Further, the Potency entry in assay [14], in [16], in [8] and in assay [9] was “inactive” each time.
In the case of `C1COC1`, the Potency entry in [1], in assay [2], in assay [5], in assay [6], in assay [7] and in [14] was “inactive” throughout. The Potency entry in assay [16], in assay [8], in [9] and in [10] was “inactive” throughout.
For `CN1C(=O)OC(C)(C)C1=O`, the Potency result in assay [1], in assay [2], in assay [4], in assay [5], in assay [6] and in assay [7] was “inactive” each time. Besides, the Potency entry in assay [14], in assay [16], in assay [8], in [9], in assay [10] and in [15] was “inactive” throughout.
For `CN1C(C(=O)Nc2ccccn2)=C(O)c2sccc2S1(=O)=O`, the Potency result in assay [3], in assay [4], in [5], in [7], in assay [16] and in assay [8] was “inactive” throughout. Also, the Potency entry in assay [9] and in [10] was “inactive” throughout. The Potency in assay [15] is 29.8 µM (active).
Turning to `CCOc1cccc(-n2cc(C(=O)N3CCN(c4cc(C(=O)O)c5ccccc5c4)CC3)nc2-c2ccc(C)cc2)c1`, the Potency entry in assay [3], in assay [4], in assay [8], in assay [9], in [10] and in assay [15] was “inactive” each time.
With `CCCCN1CCCC1C(=O)Nc1c(C)cc(C)cc1C` (centres undefined), the Potency entry in assay [2], in assay [3], in [4], in assay [5], in assay [7] and in assay [16] was “inactive” throughout. Further, the Potency entry in assay [9], in [10] and in assay [15] was “inactive” throughout.
For the compound `CS(=O)(=O)c1ccc(-c2cn3ccccc3n2)cc1`, the Potency was 29.8 µM (active) in assay [1], 23.9 µM (active) in assay [4], 11.9 µM (active) in assay [9] and 1.68 µM (active) in [15]. The Potency entry in assay [6] and in assay [10] was “inactive” in each case.
For `O=c1c(O)c(-c2ccc(O)cc2)oc2cc(O)cc(O)c12`, the Potency result in assay [1], in assay [2], in [4], in assay [5], in assay [6] and in [7] was “inactive” throughout. Besides, the Potency result in assay [14], in [16], in assay [8] and in [10] was “inactive” each time. The Potency in [15] is 18.4 µM (active).
